According to ChEMBL document CHEMBL3988442, “University of Dundee, Small-Polar-MMV Screening Library” (2021):
The whole screen tested about 48,000 compounds, of which about 13,000 (27%) showed an effect of 50% or more. Some of the results follow.

The compounds below were run on Wolbachia pipientis (assay: Anti-Wolbachia Cell-Based Screen). Details: 5 µM.
Format: functional
Design: scale not given: in the data most compounds retested in dose-response had high values

SMILES | Percent Effect [%]
Cc1cnc(C(=O)N2CCCn3c(nc(CN(C)C)cc3=O)C2)cn1.O=C(O)C(F)(F)F | -7.099
O=C(Cc1cccc(Cl)c1)Nc1cnccc1SCCCO | 7.035
Cc1cnn(CC2CCN(CC(O)c3ccccc3F)CC2)c1 (stereo unspecified) | -4.357
Cc1noc(C)c1CN(Cc1ccccc1)C(C)C | -1.884
O=C1NC2(CCN(C/C=C/c3ccccc3)CC2)CC1c1ccccc1 (stereo unspecified) | 1.619
OC(COCc1ccccc1)CSc1nnc2ccccn12 (stereo unspecified) | -5.176
CC(C)c1nc(/C=C/c2ccc(O)c(Cl)c2)ncc1C(=O)O | 6.301
O=C1CCCC2(CCN(C(=O)c3cnccn3)CC2)N1 | -3.096
O=C(CN1CCNCC1)N1CC[C@@H](c2ccc3ccccc3c2)[C@H](O)C1 | 6.521
CCc1oc(C(=O)N(C)Cc2ccncc2)cc1CN(CC)CC | 110.2
FC(F)(F)Cn1ccnc1CNCCn1cccn1 | -10.84
CNC(=O)c1cc2c(nc1NCC(C)C)CCN(c1ncccn1)CC2.O=C(O)C(F)(F)F | -3.442
Cc1ccc(CC(=O)NCC(Cc2ccc(F)cc2)C(N)=O)cn1 (stereo unspecified) | 110.1
CNC(=O)c1cc2c(nc1NCC(C)C)CCN(S(=O)(=O)N(C)C)CC2 | -14.23
CC(=O)N(C)Cc1nn(C)c2c1CN(Cc1ccsc1)C2.O=C(O)C(F)(F)F.O=C(O)C(F)(F)F | -3.994
CC(C)Sc1ccc(N2CCN(Cc3ccccn3)CC2)nn1 | 14.48
COc1cccc(CNCc2c(C(C)C)nn(C)c2N(C)C)c1OC | -9.439
CCc1nc(CN2CCOC(CN(C)c3cccnn3)C2)cs1 (stereo unspecified) | -6.381
CC(C(=O)O)N1CC2(CCC1=O)CCN(C/C=C/c1ccccc1)CC2 (stereo unspecified) | -24.48
O=C(O)C(F)(F)F.O=S(=O)(C1CC1)N1CC[C@@H](OCC2CC2)[C@@H]1Cc1ccncc1 | -7.9
CN(CC1(O)CCCC1)C(=O)c1cccc(Nc2cnccn2)c1 | 136.4
COCC1CN(Cc2ccc(C)s2)Cc2nnn(C)c21.O=C(O)C(F)(F)F (stereo unspecified) | 106

SMILES | Percent Effect [%]
Cc1ccsc1C(=O)NCC1COCc2c(C)nnn2C1 (stereo unspecified) | -4.017
CN(Cc1ccco1)C(=O)CN1CCOC(Cn2cncn2)C1 (stereo unspecified) | 96.26
Cc1ccc(S(=O)(=O)Nc2cccnc2O)cc1C | 0.1699
CCn1ncc(CN2CCN(C(=O)Cn3cc(Br)c(C)n3)CC2)c1C | 124.7
CC(C)C[C@H](N)COc1cccc(F)c1Oc1cccc(Cl)c1 | 101.2
Cc1ccsc1CN(C)CCc1scnc1C | 3.291
Cc1ccc(C(=O)NC2CCCN(CC(N)=O)C2)c(=O)[nH]1 (stereo unspecified) | 108.8
O=C(NCCCOC1CCCCC1)C1NCCc2[nH]cnc21 (stereo unspecified) | -2.739
CC(=O)N1[C@@H](C(=O)NCC2CC2)C[C@@H]2CN(Cc3nccs3)C[C@@H]21.O=C(O)C(F)(F)F | 88.62
Cn1cnc2c1C(COCC1CCOCC1)CN(C(=O)C1CC=CC1)C2.O=C(O)C(F)(F)F (stereo unspecified) | -7.237
O=C(NCCNC(=O)N1CCC(c2ccccc2)C1)C1CC1 (stereo unspecified) | -9.135
Cc1ccccc1-c1ncc(CNCc2csc(C(C)C)n2)s1 | -1.637
O=C(O)C(F)(F)F.O=C(c1ccco1)N1CCOCC2(CCN(C3CCOCC3)C2)C1 (stereo unspecified) | 7.241
CC(c1ccco1)N(C)Cc1cccc(C(=O)Nc2nccn2C)c1 (stereo unspecified) | 19.16
CC(=O)N1CC2(CCCN(Cc3ccc(Cl)cc3)C2)Cc2ccccc21 (stereo unspecified) | 131.8
COc1ccc(CC(=O)N2CCN(c3nccn3C)CC2)cc1.Cl | 92.57
CNC(=O)CC1CC2(CCN(Cc3nccs3)CC2)c2ccccc21.O=C(O)C(F)(F)F (stereo unspecified) | -2.085
O=C1COc2cc(C(=O)NS(=O)(=O)c3ccccc3F)ccc2N1 | -1.273
CC(C)n1cc(CN2CCCN(C(=O)c3ccoc3)CC2)cn1 | -9.039
O=C(O)c1cc(-c2cc[nH]n2)cc(S(=O)(=O)N2CCCCCC2)c1 | 5.373
CCc1cnc(CCNC(=O)N2CCCC(c3ncc[nH]3)C2)s1 (stereo unspecified) | -8.688
COc1ccc(CN2CCOC(CCc3ccnc(N)c3)C2)cc1 (stereo unspecified) | 124.3

SMILES | Percent Effect [%]
Cc1nsc(NC(=O)NC2(CN3CCOCC3)CCCCC2)n1 | 1.675
COCCOCC(=O)NCCCOC1CCCc2ccccc21 (stereo unspecified) | -58.49
Cc1n[nH]c(C)c1C1COCCN1C(=O)c1cc(Cl)c[nH]1 (stereo unspecified) | -20.41
O=C(O)C(F)(F)F.c1cc(CN2CCO[C@H]3[C@H](OCC4CCOCC4)CC[C@@H]32)co1 | 111.9
COCc1noc(-c2ccc(N3CCCCC3CCCO)nc2)n1 (stereo unspecified) | 5.834
O=C(c1ccc(Cn2cc(Br)cn2)cc1)N1CCOCC1 | -22.08
CN1CCC(N2CCN(C(C(=O)O)c3cccc4c3OCC4)CC2)CC1 (stereo unspecified) | -2.868
CSc1ccsc1C(=O)NS(=O)(=O)c1ccc(F)cc1 | -34.42
CN(C)C(=O)c1n[nH]c2c1CN(Cc1ccccn1)CC2.O=C(O)C(F)(F)F | -21.72
COc1cccc(C(O)Cn2ncc3ncccc3c2=O)c1 (stereo unspecified) | -14.22
CN(C)C(=O)[C@]12CCCN(CC3CC3)C[C@H]1CN(c1ccccn1)C2.O=C(O)C(F)(F)F.O=C(O)C(F)(F)F | 89.5
OCCn1nnnc1Cc1ccc(Br)cc1 | -3.897
CCNC(=O)COc1ccc(C(=O)NC(C)CCc2ccco2)cc1 (stereo unspecified) | 6.867
COc1cccc(CN(C)C(=O)CN2CCN(c3nccs3)CC2)c1 | 7.332
CC(C)c1nc(CN2CCCN(c3nccs3)CC2)no1 | 89.07
COCCNc1ccc(-c2noc([C@@H]3CCCN3)n2)cn1 | 5.755
O=C(c1cc[nH]n1)N1CCN(C(c2ccccc2)C(F)(F)F)CC1 (stereo unspecified) | 48.39
Cc1nn(C)cc1-c1cc(C(F)(F)F)n(CCCN)n1 | 117.1
O=C(NCC1CC1)[C@@H]1CCO[C@@H]2CCN(Cc3ccc(F)cc3)C[C@H]21.O=C(O)C(F)(F)F | -1.927
Cc1cc(C)nc(N2CCN(Cc3cc4n(n3)CCNC4)CC2)n1 | 3.043
Cc1csc2ncc(-c3ccnc(NC4CCOCC4)n3)c(=O)n12 | 88.01
CCN1C[C@@H]2[C@@H](OC)CCN(C(=O)c3cc(C)nn3CC)[C@@H]2C1.O=C(O)C(F)(F)F | -7.784

SMILES | Percent Effect [%]
Cc1noc(-c2ccnc(N3CCC(N4CCCC4)CC3)c2)n1 | -2.845
Cc1ccc(S(=O)(=O)N2C[C@@H]3C[C@@H](NC(=O)C(C)(C)C)[C@@H]3C2)cc1 | -7.611
CC(C)CNC(=O)C[S+]([O-])Cc1csc(C2CCCCC2)n1 (stereo unspecified) | -4.765
CC(=O)NCC(=O)N1CCCC2(CCC(=O)N(CCc3c[nH]cn3)C2)C1 (stereo unspecified) | 7.336
CSc1ncccc1C(=O)N(C)C(C)Cc1ccccn1 (stereo unspecified) | 1.339
CSCc1ccc(N2CCC(C(O)CC(C)C)CC2)nc1 (stereo unspecified) | -3.23
Cc1ccc2c(c1)OC(C)CN2C(=O)Cc1ccc(C)nc1 (stereo unspecified) | -1.859
CCCN1CCCN(c2ccc(-n3ccc(C)n3)nn2)CC1 | -2.54
CC[C@H](C)[C@H](N)C(=O)Nc1nc(-c2cnc(N(C)CCO)nc2)cs1 | 103.7
Cc1nn(C)cc1CN(Cc1ccccn1)Cc1ccccc1Cl | 76.4
Cc1nc(-c2ccc(C(=O)O)cc2)cc(C2CCCN(C(C)C)C2)n1 (stereo unspecified) | 96.58
CCN(CC)C(=O)[C@@H]1C[C@@H](n2cc(-c3ccccn3)nn2)CN1 | -7.154
CC(=O)c1cc(CC(=O)NCc2cccc(F)c2F)cs1 | -6.344
COC1CN(C(=O)Cc2cccs2)CCC(=O)N(C)c2ccccc21 (stereo unspecified) | 113.3
Cc1cnn(CC2CN(c3ncnc4c3CCC4)CCO2)c1 (stereo unspecified) | -34.52
NC(=O)NCC1CCCCN1Cc1nc(-c2ccco2)no1 (stereo unspecified) | 116.5
NC(=O)N1CCCN(CC(=O)NCCc2c(F)cccc2F)CC1 | -7.896
Cc1nc(CCCNC(=O)C2CC(=O)N(C3CCCC3)C2)sc1C (stereo unspecified) | -46.61
CCOCC1CN(S(C)(=O)=O)Cc2nn(C)cc21 (stereo unspecified) | -37.27
O=C(Nc1cc(CSCCO)ccn1)c1ccc(Cl)o1 | -51
COc1ccccc1CC(=O)NS(=O)(=O)c1ccc(NC(C)=O)cc1 | 120.5
CC(=O)c1cccc(NC(=O)NCCOCC2CC2)c1 | 4.489

SMILES | Percent Effect [%]
Cn1ccc2c(C(=O)N3CCN(C(=O)C4CCCC4)CC3)cccc21 | 117.3
O=C(O)C(F)(F)F.O=C(c1cccnc1)N1CCC2(CCN(C(=O)c3ccco3)CC2)C1 | 98.34
O=C(NCCSCc1ccc(Br)s1)C1CCCN(C(=O)c2cccs2)C1 (stereo unspecified) | -11.8
CCc1noc(CN(Cc2ccc3c(c2)OCO3)C2CCCC2)n1 | 130.5
CCS(=O)(=O)N1CCC(c2nnc(CN3CCOCC3)n2C)CC1 | 4.44
CN(C)CC1CN(Cc2nnc(-c3ccccc3Cl)o2)CCO1 (stereo unspecified) | 1.962
Br.Cc1ccc(OCCCSC2=NCCN2)cc1 | 5.255
Cc1ncnc2c1CCN(C(=O)c1ccnnc1)CC2 | -1.373
Cc1ccc2c(n1)N(CCN(C)C)CCN(C(=O)c1ccoc1)C2.O=C(O)C(F)(F)F.O=C(O)C(F)(F)F | 2.564
COc1c(C2CCCN2CCOc2ccccc2C#N)c(C)nn1C (stereo unspecified) | -6.58
N#Cc1ccc(SCCC(=O)Nc2ccc(CC(N)=O)cc2)cc1 | -23.76
CC(=O)N1CCOC(c2c(C(=O)O)sc3ccccc23)C1 (stereo unspecified) | 123
CC(=O)NC1CCCN(C(=O)NCc2cccnc2-n2cccn2)C1 (stereo unspecified) | -5.614
CCc1nnc(CN2CCCC(c3cc(C(N)=O)[nH]n3)C2)o1 (stereo unspecified) | 123.6
O=C(O)C1(Cc2ccccc2Cl)CCN(c2ncccc2F)CC1 | -2.228
CCCc1cc(C(=O)N(Cc2cccnc2)C[C@@H]2CCC(=O)N2)no1 | -10.16
CCN1CCN(C(=O)c2cccc(CN3CCOCC3)c2)CC1 | 97.52
Oc1nc(N2CCOCC2)nc2c1CCN(Cc1ccccc1)CC2 | 129.9
